# Experimental data published in PubChem BioAssay (NCATS).
# The source made the active and inactive calls. Calls follow the shape of the dose curve; as a rule, active = well fitted curve in the direction sought with a large enough effect; inconclusive = small, poorly fitted or top-dose-only effect, or another doubt; inactive = no such curve, though single readings can be large or run the other way.
# Target: Hexokinase-4 (Homo sapiens) + Glucokinase regulatory protein (Homo sapiens) (UniProt P35557+Q14397)
# Sequence (P35557 whole entry, looked up): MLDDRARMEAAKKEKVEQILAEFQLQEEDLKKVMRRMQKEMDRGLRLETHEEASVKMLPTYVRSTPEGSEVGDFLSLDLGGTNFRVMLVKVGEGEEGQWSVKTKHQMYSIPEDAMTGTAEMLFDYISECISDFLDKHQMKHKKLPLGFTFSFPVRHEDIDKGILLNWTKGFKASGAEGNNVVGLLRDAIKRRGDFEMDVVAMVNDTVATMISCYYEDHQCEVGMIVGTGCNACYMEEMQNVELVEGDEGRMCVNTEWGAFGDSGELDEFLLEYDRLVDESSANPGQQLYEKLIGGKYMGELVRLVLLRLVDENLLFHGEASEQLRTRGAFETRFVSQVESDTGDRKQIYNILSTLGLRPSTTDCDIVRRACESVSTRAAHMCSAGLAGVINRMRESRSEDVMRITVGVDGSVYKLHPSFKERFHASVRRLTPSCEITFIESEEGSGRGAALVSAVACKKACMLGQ
# Sequence (Q14397 whole entry, looked up): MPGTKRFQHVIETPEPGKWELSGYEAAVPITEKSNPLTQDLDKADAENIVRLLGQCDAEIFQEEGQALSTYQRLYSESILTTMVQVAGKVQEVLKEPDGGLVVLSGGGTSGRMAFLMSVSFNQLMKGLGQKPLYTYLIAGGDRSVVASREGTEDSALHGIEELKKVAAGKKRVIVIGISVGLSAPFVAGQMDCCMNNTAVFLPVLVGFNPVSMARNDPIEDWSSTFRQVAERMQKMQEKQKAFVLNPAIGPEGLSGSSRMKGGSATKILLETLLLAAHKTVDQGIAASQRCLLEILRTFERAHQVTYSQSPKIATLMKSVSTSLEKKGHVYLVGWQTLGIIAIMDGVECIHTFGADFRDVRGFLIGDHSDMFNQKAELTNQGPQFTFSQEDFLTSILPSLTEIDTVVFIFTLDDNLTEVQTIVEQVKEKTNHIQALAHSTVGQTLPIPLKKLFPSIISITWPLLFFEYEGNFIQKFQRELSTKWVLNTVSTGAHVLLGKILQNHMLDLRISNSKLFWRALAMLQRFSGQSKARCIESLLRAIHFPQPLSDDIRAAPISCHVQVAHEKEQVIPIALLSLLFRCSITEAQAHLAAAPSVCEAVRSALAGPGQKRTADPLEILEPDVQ
# Assay: qHTS assay for inhibitors of recombinant human GCK-GKRP interaction: Diaphorase-coupled assay (AID 743205)
# Settings: G6PDH/diaphorase resorufin fluorescence; series mostly up to 57.5 µM; activity change, positive = activation: at the top concentration
# Description: Glucokinase (GCK) is a glucose sensor in hepatocytes and pancreatic beta-cells. Hepatic GCK is regulated by glucokinase regulatory protein (GKRP), which is predominantly localized to the liver. GKRP binds to GCK inhibiting its activity in the fasting state while in the presence of glucose the GKRP is displaced. There is an additional layer of regulation by fructose 1-phosphate and fructose 6-phosphate, which inhibit and enhance the GCK-GKRP interaction, respectively. GCK plays a role in glucose homeostasis and there is an interest in the development of strategies to activate GCK to lower blood glucose levels in type 2 diabetes. To date the majority of effort has focused on direct activation of GCK and the assays developed herein look to activate GCK by inhibiting its binding to GKRP. A compound that inhibits the interaction of GCK with GKRP could be important for the treatment of diabetes and can also be used as a tool compound to further elucidate GCK-GKRP biology. To that end, we have developed a sensitive HTS biochemical assay where in GCK activity is coupled to G6PDH and Diaphorase to interrogate the GCK-GKRP interaction. This assay was screened against a small compound library to look for modulators of activity.
# 2 uL of substrate (columns 1-48) are dispensed into Greiner, black solid-bottom 1536-well assay plates. Compounds (23 nL) are then transferred via Kalypsys pin tool equipped with 1536-pin array (10 nL slotted pins, V&P Scientific, San Diego, CA). The library compounds are in columns 5-48 and columns 1-4 serve as controls with DMSO in columns 1 and 3 and 26 mM 1:1.5 fold serial of gluckokinase activator (GKA-EMD) in column 2 and 26 mM of the glucokinase activator (GKA-EMD) in column 4. Following addition of compound and a 20 minute incubation, 1 uL of enzyme mix (GST-GCK, FLAG-GKRP and diaphorase) is added to columns 1, 2, 4-48 and 1 uL of no enzyme mix (FLAG-GKRP and diaphorase) is added to column 3 and the fluorescent product resorufin generated from resazurin was monitored on a Viewlux (PerkinElmer, Shelton, CT, USA) with excitation at 525 nm and emission at 590 nm in kinetic mode where the plate was read every minute for 30 minutes. The final concentration of reagents in the reaction are 25 mM Hepes pH 7.6, 25 mM KCl, 2 mM MgCl2, 1.4 mM 2-mercaptoethanol, 0.025% BSA, 0.01% Tween-20, 0.15 mM NADP+, 5 mM glucose, 0.4 mM ATP, 4 U/ml G6PDH, 0.1 mM resazurin, 10 nM GST-GCK, 10 nM FLAG-GKRP, diaphorase (0.1 mg/mL). Data are normalized to DMSO-treated control columns with (maximum signal) and without (minimum signal) enzyme.
row,SMILES,"activity change, positive = activation"
1,CO/N=C(\C(=O)N[C@@H]1C(=O)N2C(C(=O)O)=C(CSc3nc(=O)c(O)nn3C)CSC12)c1csc(N)n1 (stereo not given in full),-8.74% (inactive)
2,COc1ccc2c(c1)CCC1C2CC[C@@]2(C)C1CC[C@@H]2NCCCCCCN1C(=O)C=CC1=O (stereo not given in full),-3.23% (inactive)
3,CC[C@@H]1Cc2cc(O)ccc2C2=C1c1ccc(O)cc1C[C@H]2CC,-11.9% (inactive)
4,Nc1nc2c(nc(Br)n2C2OC3COP(=O)(O)O[C@@H]3C2O)c(=O)[nH]1 (stereo not given in full),-0.0411% (inactive)
5,O=C1Nc2ccc(I)cc2/C1=C/c1cc(Br)c(O)c(Br)c1,0.323% (inactive)
6,CCN1C(=O)C=CC1=O,-3.11% (inactive)
7,CC1=C(C(=O)O)N2C(=O)[C@@H](NC(=O)C(N)C3=CCC=CC3)[C@H]2SC1 (stereo not given in full),-10.6% (inactive)
8,N=C(N)SCCN,-3% (inactive)
9,O=[N+]([O-])c1cccc2cn[nH]c12,-5.49% (inactive)
10,O=C1OC(=O)C2C3CCC(O3)C12 (stereo not given),-1.35% (inactive)
11,COc1ccccc1N1CCN(CCCNc2c(C)c(=O)n(C)c(=O)n2C)CC1,-1.13% (inactive)
12,CN1CCN(c2nc3cc(C(F)(F)F)ccc3n3cccc23)CC1,-4.65% (inactive)
13,CNCCc1cnc(CCC(c2ccccc2)c2ccccc2)[nH]1,-0.688% (inactive)
14,C[C@]12C=CC(=O)C=C1CC[C@@H]1C2=CC[C@]2(C)[C@@H](C(=O)CN3CCN(c4cc(N5CCCC5)nc(N5CCCC5)n4)CC3)CC[C@@H]12,-29.3% (inactive)
15,O=C(O)Cc1c[nH]c2ccc(O)cc12,-27.7% (inactive)
16,CCN(CC)CCCCCCCCOC(=O)c1cc(OC)c(OC)c(OC)c1,0.146% (inactive)
17,NS(=O)(=O)c1cccc2c1c([N+](=O)[O-])cc1nc(O)c(O)nc12,-29% (inactive)
18,NC(=O)CC[C@H](N)C(=O)O,-4.41% (inactive)
19,O=c1[nH]c2ccccc2c2ccccc12,-6.81% (inactive)
20,CCOC(=O)C12CC1/C(=N/O)c1ccccc1O2 (stereo not given),-5.44% (inactive)

row,SMILES,"activity change, positive = activation"
1,CC(=O)/C(C)=N/O,1.28% (inactive)
2,CN1CCc2cc(Cl)c(O)cc2[C@@H](c2ccccc2)C1,-6.44% (inactive)
3,N[C@H](C(=O)O)[C@H](Cc1ccccc1)C(=O)O,-0.0566% (inactive)
4,O=c1onc2n1-c1cc(Br)ccc1OC2,-5.94% (inactive)
5,N[C@H](C(=O)O)[C@H](O)C(=O)O,-5.06% (inactive)
6,O=C(O)/C=C/c1ccc(O)c(O)c1,-5.58% (inactive)
7,CCC1(O)CC2CN(CCc3c([nH]c4ccccc34)[C@@](C(=O)OC)(c3cc4c(cc3OC)N(C=O)C3[C@]45CCN4CC=C[C@@](CC)([C@@H](OC(C)=O)[C@]3(O)C(=O)OC)[C@H]45)C2)C1 (stereo not given in full),-4.14% (inactive)
8,CC(C)Cn1c(=O)n(C)c(=O)c2[nH]cnc21,-4.47% (inactive)
9,COc1ccc(CCn2nnnc2C2(c3ccc(C)cc3)CC2)cc1,-0.998% (inactive)
10,C=CCN1CCc2cc(O)c(O)cc2C(c2ccccc2)C1 (stereo not given),-11.7% (inactive)
11,O=C(O)Cc1ccc(O)c(O)c1,-5.12% (inactive)
12,CCCCCCCCCCC(C)(C)C(=O)Nc1c(OC)cc(OC)cc1OC,-15.4% (inactive)
13,O=C(O)CCC/C=C\C[C@@H]1[C@@H](/C=C/[C@H](O)C2Cc3ccccc3C2)[C@@H](F)C[C@@H]1O,-0.374% (inactive)
14,NOCC(=O)O,5.23% (inactive)
15,O=c1[nH]ccc2c(O)cccc12,-5.12% (inactive)
16,CC(N)=O,-1.93% (inactive)
17,CC(N)(C(=O)O)c1ccc(C(=O)O)cc1 (stereo not given),2.44% (inactive)
18,NC(N)=NC(N)=Nc1ccccc1,3% (inactive)
19,O=C(O)c1cc2cc(F)ccc2[nH]1,-3.29% (inactive)
20,Nn1nnc2ccccc21,-1.35% (inactive)
